Some test systems named below: DU-145 prostate; K-562 leukemia; MALME-3M melanoma; MDA-MB-231 breast; RXF 393 renal; SF-268 CNS; SF-295 CNS; SF-539 CNS; UACC-257 melanoma; M14 melanoma; HCT-15 colon; HT29 colon; SNB-75 CNS; SNB-19 CNS; U251 CNS; PC-3 prostate; SK-MEL-5 melanoma; UACC-62 melanoma; LOX IMVI melanoma; SK-MEL-28 melanoma.
What all share (test): NCI-60 one-dose screen, 48 h (100 = growth as untreated, 0 = no growth, -100 = all killed)
Details in all cases: 10 µM unless noted

About 83,000 compounds went through this panel and 20% of them were active in at least one assay; those are over-represented in the sample as a whole.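 Single-dose data. Exposure time 48 hours. Values below 10 considered active.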 Unmarked numbers belong to inactive results. The source made the active and inactive calls.

For `COc1ccccc1CNCCCN1C(=O)c2ccc3c4c(ccc(c24)C1=O)C(=O)N(CCCNCCCCN)C3=O`, the growth in the assay on DU-145 prostate is -71.1% (active); with K-562 leukemia, 3.21% (active); with MALME-3M melanoma it was -80.7% (active); with MDA-MB-231 breast, 9.4% (active); with RXF 393 renal, -80.9% (active); in the assay with SF-268 CNS, 0.101% (active). The growth with SF-295 CNS was 0.192% (active); in the assay with SF-539 CNS it was -75.3% (active); in the assay on UACC-257 melanoma, -71.8% (active); with M14 melanoma it was -80.2% (active); in the assay with HCT-15 colon, 12.7%; in the assay on HT29 colon it was -23.9% (active). The growth with SNB-75 CNS was -95.3% (active); in the assay on SNB-19 CNS, -57.8% (active); with U251 CNS, -67.4% (active); in the assay with PC-3 prostate, -11.8% (active); with SK-MEL-5 melanoma, -98.3% (active); with UACC-62 melanoma, -60.1% (active). Further, the growth in the assay with LOX IMVI melanoma is -16.3% (active); in the assay with SK-MEL-28 melanoma, -94.1% (active).
For the molecule `COc1cccc(/C=C/C(=O)c2c(C)nc3ccccc3c2/C=C/c2ccc(C)cc2)c1OC`, the growth in the assay with DU-145 prostate was 52.3%; with K-562 leukemia, 17.3%; in the assay with MALME-3M melanoma, 79.1%; in the assay on MDA-MB-231 breast, 63.8%; with RXF 393 renal, 53.8%; with SF-268 CNS, 70.3%. In addition, the growth is 65.7% in the assay with SF-295 CNS; 72.8% in the assay on SF-539 CNS; 67.5% in the assay with UACC-257 melanoma; 73.7% in the assay with M14 melanoma; 19% in the assay with HCT-15 colon; 29.7% with HT29 colon. Also, the growth in the assay on SNB-75 CNS was 42.4%; in the assay with SNB-19 CNS, 70.2%; with U251 CNS, 55.3%; in the assay with PC-3 prostate it was 43.4%; with SK-MEL-5 melanoma, 66%; in the assay with UACC-62 melanoma, 43.6%. Besides, the growth in the assay on LOX IMVI melanoma was 39%; in the assay on SK-MEL-28 melanoma, 40.9%.
For `O=C(CCCCCCSc1nc(-c2ccccc2)cc(-c2ccc(Cl)cc2)n1)NO`, the growth in the assay with DU-145 prostate is 6.26% (active); in the assay with K-562 leukemia, 8.35% (active); in the assay on MALME-3M melanoma it was 7.3% (active); with MDA-MB-231 breast it was 25.3%; with RXF 393 renal, -17% (active); with SF-268 CNS, 15%. Besides, the growth is 27.1% in the assay with SF-295 CNS; 25% in the assay with SF-539 CNS; 6.32% (active) in the assay with UACC-257 melanoma; 6.52% (active) with M14 melanoma; 15.6% in the assay on HCT-15 colon; 4.56% (active) in the assay with HT29 colon. Besides, the growth is 17.8% with SNB-75 CNS; 18.3% in the assay with SNB-19 CNS; 0.693% (active) in the assay with U251 CNS; 39.9% with PC-3 prostate; -26.9% (active) in the assay on SK-MEL-5 melanoma; -1.11% (active) in the assay with UACC-62 melanoma. Besides, the growth was -78% (active) in the assay with LOX IMVI melanoma and 42% with SK-MEL-28 melanoma.
As for `NC(=S)Nc1cccc(O)c1`, the growth was 121% with DU-145 prostate; 106% with K-562 leukemia; 102% in the assay on MALME-3M melanoma; 96.7% in the assay on MDA-MB-231 breast; 120% with RXF 393 renal; 109% in the assay with SF-268 CNS. For the same molecule, the growth is 100% with SF-295 CNS; 95.8% in the assay with SF-539 CNS; 92.9% in the assay on UACC-257 melanoma; 98.4% in the assay with M14 melanoma; 88.3% in the assay with HCT-15 colon; 103% with HT29 colon. In addition, the growth was 83.8% in the assay on SNB-75 CNS; 99.3% in the assay with SNB-19 CNS; 95.5% in the assay on U251 CNS; 105% with PC-3 prostate; 106% in the assay on SK-MEL-5 melanoma; 90.5% with UACC-62 melanoma. Also, the growth with LOX IMVI melanoma was 87.8%; in the assay on SK-MEL-28 melanoma it was 110%.
Take `CC1SC(c2ccc(OCc3ccccc3)cc2)N(NC(=O)C(O)(c2ccccc2)c2ccccc2)C1=O` (stereo not given): the growth in the assay with DU-145 prostate is 89.6%; with K-562 leukemia it was 40.9%; in the assay on MALME-3M melanoma it was 72.3%; with MDA-MB-231 breast, 76.5%; in the assay on RXF 393 renal, 51.4%; with SF-268 CNS it was 71.4%. Also, the growth in the assay with SF-295 CNS is -20.7% (active); with SF-539 CNS it was 74.4%; in the assay on UACC-257 melanoma, 78.3%; in the assay on M14 melanoma, 57.2%; in the assay on HCT-15 colon, 60.9%; in the assay with HT29 colon it was 38.1%. Moreover, the growth is 77.5% in the assay with SNB-75 CNS; 69.3% with SNB-19 CNS; 66% with U251 CNS; 30.1% in the assay on PC-3 prostate; 94.9% in the assay on SK-MEL-5 melanoma; 63.7% in the assay with UACC-62 melanoma. Besides, the growth was 58.9% in the assay on LOX IMVI melanoma and 78.2% in the assay on SK-MEL-28 melanoma.
Consider `Cc1c(Cl)cc(-n2c(=O)c3ccccc3c3ccccc3c2=O)cc1Cl`, for which the growth with DU-145 prostate is 121%; in the assay on K-562 leukemia, 106%; in the assay on MALME-3M melanoma it was 90.5%; in the assay on MDA-MB-231 breast, 84.2%; with RXF 393 renal, 123%; in the assay with SF-268 CNS, 105%. In addition, the growth in the assay with SF-295 CNS is 102%; in the assay on SF-539 CNS, 110%; in the assay on UACC-257 melanoma, 104%; in the assay with M14 melanoma, 93%; in the assay on HCT-15 colon, 110%; with HT29 colon it was 103%. Moreover, the growth with SNB-75 CNS is 89.9%; in the assay with SNB-19 CNS, 104%; with U251 CNS it was 102%; with PC-3 prostate, 82%; with SK-MEL-5 melanoma it was 107%; in the assay on UACC-62 melanoma, 92.6%. In addition, the growth in the assay on LOX IMVI melanoma was 95.2%; in the assay on SK-MEL-28 melanoma it was 117%.
`COc1cc(-c2n/c(=C\c3c(O)[nH]c4ccc(Cl)cc34)cc3c2=Nc2ccccc2-3)cc(OC)c1OC`: the growth with DU-145 prostate is -15.4% (active); in the assay with K-562 leukemia it was 3.48% (active); in the assay with MALME-3M melanoma it was -40.3% (active); in the assay with MDA-MB-231 breast, -14.9% (active); in the assay with RXF 393 renal, -70.3% (active); in the assay on SF-268 CNS, -11.8% (active). Further, the growth is 7.89% (active) in the assay on SF-295 CNS; 31.2% with SF-539 CNS; 27.2% in the assay with UACC-257 melanoma; 0.836% (active) in the assay with M14 melanoma; 28.4% in the assay with HCT-15 colon; -11.2% (active) in the assay on HT29 colon. In addition, the growth in the assay on SNB-75 CNS is -4.26% (active); in the assay on SNB-19 CNS, 14.9%; with U251 CNS, -84.3% (active); with PC-3 prostate, -13.1% (active); in the assay with SK-MEL-5 melanoma, 44.7%; with UACC-62 melanoma, 2.11% (active). Moreover, the growth in the assay with LOX IMVI melanoma is -63.6% (active); in the assay with SK-MEL-28 melanoma, 16.5%.
`N#CCN1C(=O)C2C3=C(CCCC3)SC2N=C1CN1CCCC1` (stereo not given): the growth was 99.7% in the assay on DU-145 prostate; 70.1% in the assay with K-562 leukemia; 111% in the assay with MALME-3M melanoma; 94.9% in the assay with MDA-MB-231 breast; 88.6% in the assay with RXF 393 renal; 118% in the assay on SF-268 CNS. Further, the growth in the assay with SF-295 CNS is 107%; with SF-539 CNS it was 92.5%; in the assay on UACC-257 melanoma it was 96.8%; with M14 melanoma it was 120%; in the assay with HCT-15 colon, 74.4%; in the assay with HT29 colon, 110%. For the same molecule, the growth with SNB-75 CNS was 88.3%; with SNB-19 CNS, 106%; in the assay on U251 CNS it was 102%; in the assay on PC-3 prostate, 48.5%; in the assay with SK-MEL-5 melanoma, 98.2%; in the assay on UACC-62 melanoma, 83.6%. In addition, the growth in the assay with LOX IMVI melanoma is 97.7%; in the assay on SK-MEL-28 melanoma, 120%.

The values are drawn from PubChem BioAssay (NCI).
